The panel holds about 79,000 compounds, 15% with a hit somewhere; the sample as a whole holds those more often. A number with no mark means an inactive call. Rule as the data show it: active = growth inhibition above about 70%; inactive = the rest.
experiment: NCI Yeast Anticancer Drug Screen. Data for the rad50 strain (AID 155);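 also: 0% = growth of vehicle-only cultures of the same strain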; details: S. cerevisiae rad50 strain growth inhibition; at 50.0 µM; active compounds read high
Experimental: Growth inhibition of yeast strains with defined genetic alterations is measured as a screen for potential anti-cancer activity. Selected strains with alterations in DNA damage repair or cell cycle control were exposed to compounds and growth inhibition was measured relative to vehicle treated controls. The strain used in this assay is rad50

Row | Structure (SMILES) | growth inhibition [%]
1 | OCC1OC(OC2C(O)C(CO)OC2(CO)OC2OC(CO)C(O)C(O)C2O)C(O)C(O)C1O (stereo not given) | -18.1
2 | CC1(O)OC(COc2ccc(Cl)cc2)COC1O (stereo not given) | 0.55
3 | CCC(C#N)(CC)c1ccccc1 | 16
4 | CCC(O)CC(CC)CO (stereo not given) | -4.1
5 | O=C(O)CCCc1ccccc1 | 5.1
6 | COc1cc2nc3cc([N+](=O)[O-])ccc3c(Cl)c2cc1OC | -14.8
7 | C/C(=C\c1cc(Cl)ccc1OCC(=O)O)[N+](=O)[O-] | 38.1
8 | CC1CCC(C(=O)O)N1 (stereo not given) | 29.6
9 | CCN(CC)c1ccc2nc3ccc(=[N+](CC)CC)cc-3oc2c1 | -213
10 | CC12CC3CC1C(C(=O)O2)C3C(=O)O (stereo not given) | -20.6
11 | COC(=O)c1cccc(Br)c1 | -4.4
12 | O=C1N(C[P+](c2ccccc2)(c2ccccc2)c2ccccc2)CCCN1C[P+](c1ccccc1)(c1ccccc1)c1ccccc1 | 17.4
13 | O=C(O)CCCCNC(=O)c1ccccc1 | 19.6
14 | CC1CCC2C(C)(C)C3CC12CC1OC13C (stereo not given) | -17.4
15 | CN(C)C(=O)Oc1cccc([N+](C)(C)C)c1 | -1.5
16 | CCOc1ccc(/C=C/C(=O)c2ccccc2)cc1 | -9.9
17 | NC(=S)NN=C1CCCC1 | 2.2
18 | O=C(O)CCCC(=O)O | -36.5
19 | O=C(Nc1cc(-c2ccccc2)[nH]n1)c1ccc(Cl)cc1 | -5.35
20 | CN(C)CCN(Cc1ccccc1)c1ccccc1 | -16.1

Row | Structure (SMILES) | growth inhibition [%]
21 | OC1OC(COC(c2ccccc2)(c2ccccc2)c2ccccc2)C(O)C(O)C1O (stereo not given) | -11.9
22 | COCCOCCCl | 10
23 | CC(O)COc1ccc(-c2ccccc2)cc1 (stereo not given) | 5.5
24 | C#CC(C)(O)c1ccc(Cl)cc1 (stereo not given) | 14.4
25 | CN(C)Cc1cc(C(C)(C)CC(C)(C)C)ccc1O | 38.2
26 | CCc1nc(N)nc(N)c1-c1ccc(Cl)cc1 | -9.9
27 | COc1ccc(C(O)c2ccccc2)cc1 (stereo not given) | 2.2
28 | NCC(=O)CCC(=O)O | 6.3
29 | COc1ccccc1N1CCN(C(=S)Nc2ccccc2)CC1 | 32.3
30 | O=C(Cc1nc2ccc([N+](=O)[O-])cc2nc1CC(=O)c1ccccc1)c1ccccc1 | -2.4
31 | CCCCC(CC)COC(C)=O (stereo not given) | 14.4
32 | O=C(c1ccccc1)C1CCC1 | 22.6
33 | O=C(NCCNC(=O)c1ccc(Cl)cc1Cl)c1ccc(Cl)cc1Cl | -9.25
34 | CCc1nn(Cc2ccccc2)c2nc(C)c(CCc3ccccc3)c(Cl)c12 | -6.85
35 | CCNc1nc2c(cnn2C)c(=O)[nH]1 | -16.6
36 | Cc1ccc(C(=O)NC2c3ccccc3Oc3ccccc32)cc1 | -0.25
37 | C/C=C/CC(C)C(O)C1C(=O)NC(CC)C(=O)N(C)CC(=O)N(C)C(CC(C)C)C(=O)NC(C(C)C)C(=O)N(C)C(CC(C)C)C(=O)NC(C)C(=O)NC(C)C(=O)N(C)C(CC(C)C)C(=O)N(C)C(CC(C)C)C(=O)N(C)C(C(C)C)C(=O)N1C (stereo not given) | 17.3
38 | CCOC(=O)/C(=C/c1ccc(OC)cc1)N(CC)CC | -45.8
39 | CNS(=O)(=O)c1ccc(Cl)c(Cl)c1 | -43.2
40 | O=c1cc(-c2ccccc2)[nH]c2c1CCCC2 | -17.8
